High-throughput results from PubChem.
Autofluor counter: compound fluorescence in toxin protease inhibitor counterscreen | compound autofluorescence counterscreen, microsphere flow cytometry; active compounds read high | fluorescence intensity (concentration not given with the values) | actives 3.1% (n = 360,000); in the data active means fluorescence intensity above about 16000; inconclusive means no clear call, values can overlap the other calls
Anthrax LF inh2: anthrax lethal factor protease inhibition; inhibition, % at 10 µM; multiplex microsphere protease cleavage assay, LF; actives 0.12% (n = 360,000)
BH1578 lux ind: induces V. cholerae light production without autoinducers. V. cholerae BH1578 lux reporter, luminescence, 6 h. activation, % at 18.7 µM. actives 0.16% (n = 350,000); in the data active means activation mostly above about 9.7%, no sharp cut-off; inconclusive means no clear call, values can overlap the other calls; inactive means mostly below about 3.7%
BoNT F protease: BoNT F light chain protease inhibition; Multiplex microsphere protease cleavage assay, flow cytometry; inhibition, % at 10 µM; actives 0.22% (n = 360,000); AID 588497; in the data active means inhibition above about 35%, passing the limit was not always enough; inconclusive means no clear call, values can overlap the other calls
BoNT A protease: BoNT A light chain protease inhibition; multiplex microsphere protease substrate cleavage, flow cytometry; inhibition, % at 10 µM; actives 0.17% (n = 360,000); AID 588499
BJeLR viability: BJeLR cell viability loss | BJeLR (HRASV12) viability, CellTiter-Glo ATP luminescence, 48 h | AID 1554 | actives 0.17% (n = 300,000) | inhibition, % (concentration not given with the values); in the data active means inhibition above about 50%; inconclusive means no clear call, values can overlap the other calls
BoNTA LC inh 1: inhibitors of Botulinum neurotoxin A light chain protease; shares compounds with BoNT F protease; multiplex microsphere protease assay, flow cytometry; inhibition, % at 10 µM; actives 3% (n = 720); in the data active means inhibition above about 32%
BoNT-F LC CP1: BoNT/F light chain protease inhibition; shares compounds with BoNT F protease; multiplex microsphere protease cleavage assay, flow cytometry; inhibition, % at 10 µM; 720 tested, under 10 active; call rule not given here
LF protease CP1: Bacillus anthracis lethal factor protease inhibition | multiplex microsphere protease cleavage assay, LF | 720 tested, under 10 active | AID 602142 | inhibition, % at 10 µM | shares compounds with BoNT F protease; call rule not given here
BoNT-A LC CP2: inhibitors of botulinum neurotoxin A light chain protease; shares compounds with BoNT A protease; multiplex microsphere protease cleavage assay, flow cytometry; inhibition, % at 10 µM; actives 10% (n = 150); AID 602325; in the data active means inhibition above about 24%
LF protease CP2: inhibitors of Bacillus anthracis lethal factor protease; shares compounds with BoNT A protease; multiplex microsphere protease cleavage assay; inhibition, % at 10 µM; actives 7% (n = 150); in the data active means inhibition above about 25%
BoNT-F LC CP2: blocks botulinum neurotoxin F light chain protease; shares compounds with BoNT A protease; multiplex microsphere protease cleavage assay, flow cytometry; inhibition, % at 10 µM; actives 7% (n = 150); AID 602336; in the data active means inhibition above about 25%
Hits are given with their value; - = inactive; ? = inconclusive; . = no result given. In the library only some 3.7% were active in any assay of this set; here they are far more common. Unless noted, no stated cut-off is given here; in the data, active means inhibition above about 30%; inconclusive means no clear call, values can overlap the other calls; inactive means below that.

SMILES	Autofluor counter	Anthrax LF inh2	BH1578 lux ind	BoNT F protease	BoNT A protease	BJeLR viability	BoNT-A LC CP2	LF protease CP2	BoNT-F LC CP2	others
O=C1c2ccc(Oc3ccc4c(c3)C(=O)N(CCCCO)C4=O)cc2C(=O)N1CCCCO	-	-	-	-	-	-	.	.	.
N#Cc1cc2cc(Cl)ccc2[nH]c1=O	-	-	.	-	-	.	.	.	.
O=C1NC[C@H](CCCCN2C[C@H](Cc3ccccc3)N(CCc3ccc(O)cc3)C(=O)C2=O)N(CCC2CCCCC2)C1=O	-	-	.	-	-	.	.	.	.
Cc1ccc(C(NC(=O)C2CCN(Cc3ccc(Cl)c(Cl)c3)CC2)c2ccccn2)cc1 (configuration not stated)	-	-	-	-	-	.	.	.	.
Cn1ccc2c(-c3ccc4c(c3)OCCO4)cc3c(c21)C1CCC3C1 (configuration not stated)	-	-	.	-	-	.	-	-	-
COC(=O)c1ccc(Cn2cc(Cl)cn2)cc1	-	-	-	-	-	-	.	.	.
COc1ccc(-c2cc3c(c4c2ccn4C)C2CCC3C2)cc1F (configuration not stated)	-	-	.	-	-	.	-	-	-
O=C(Nc1ccc(Cl)cc1)c1csc([C@@H]2C[C@H](O)[C@@H](CO)O2)n1	-	-	-	-	-	.	.	.	.
O=C(NC1CCCc2ccccc21)C1CCCC1 (configuration not stated)	-	33	-	?	-	-	.	.	.	BoNTA LC inh 1=-;BoNT-F LC CP1=-;LF protease CP1=-
Cn1ccc2c(-c3ccc(C(N)=O)cc3)cc3c(c21)C1CCC3C1 (configuration not stated)	-	-	.	-	-	.	-	-	-
CC(C)(C)C(=O)N1CCN(c2ccc([N+](=O)[O-])c(-n3nc(-c4ccccc4)c4ccccc4c3=O)c2)CC1	-	-	-	-	-	-	.	.	.
CCC(=O)N1CCC1(C)C(=O)Nc1cccc2cccnc12 (configuration not stated)	-	-	-	-	-	.	.	.	.
O=C(O)C1=CCC=CC1C(=O)O (configuration not stated)	-	-	-	-	-	.	.	.	.
Cc1ccccc1-c1cc2c(c3c1ccn3C)C1CCC2C1 (configuration not stated)	-	-	.	-	-	.	-	-	-
CC(=N)c1c(O)c2ccccc2oc1=O	-	-	-	-	-	-	.	.	.
O=C1CCC/C1=C/Nc1cccc(F)c1	.	.	-	.	.	-	.	.	.
COc1ccc(NC(=O)CSc2nc(N)c3cc4c(nc3n2)CC(C)(C)OC4)cc1	-	-	-	47	-	-	.	.	.	BoNTA LC inh 1=-;BoNT-F LC CP1=-;LF protease CP1=-
Cn1ccc2c(-c3ccc(CO)cc3)cc3c(c21)C1CCC3C1 (configuration not stated)	-	-	.	-	-	.	-	-	-
CCOc1ccc2nc3cc(NCc4ccc(OC)cc4)ccc3c(N)c2c1	-	-	-	-	70	-	.	.	.	BoNTA LC inh 1=33;BoNT-F LC CP1=-;LF protease CP1=-
COc1cc(OC)cc(C(=O)N2CCN(S(=O)(=O)c3ccc4c(c3)OCCO4)CC2)c1	-	-	-	-	-	.	.	.	.
Cc1nc(C)c(-c2ccn(C(=O)NC(C)C)n2)s1	-	-	-	38	-	-	.	.	.	BoNTA LC inh 1=-;BoNT-F LC CP1=-;LF protease CP1=-
Cn1ccc2c(-c3ccc(C(F)(F)F)cc3)cc3c(c21)C1CCC3C1 (configuration not stated)	-	-	.	-	-	.	-	-	-
Cc1ccc(NC(=O)C2CCCN2C(=O)c2cccs2)cc1C (configuration not stated)	.	.	-	.	.	.	.	.	.
O=C(Nc1cccc2c1CCCC2)c1cc(C2CCCCN2S(=O)(=O)c2cccs2)on1 (configuration not stated)	-	-	-	-	-	.	.	.	.
Cn1ccc2c(-c3ccc(F)cc3)cc3c(c21)C1CCC3C1 (configuration not stated)	-	-	.	-	-	.	-	-	-
